# Reference: PubChem BioAssay AID841 (Emory University Molecular Libraries Screening Center, 2007)
# Screen size: about 140,000 compounds; about 2,100 (1.5%) were called active. Only a selection was taken, and actives are over-represented in it overall. Unmarked numbers belong to inactive results. Cut-off read from the data, not from the text of the source: active = protection mostly above about 24% (no sharp cut-off); inactive = mostly below about 26%.
# Assay: blockers of measles virus-induced cell death – single point, MLSMR library, absorbance, measles RdRp inhibitor project, primary screen (AID 841)
# Conditions: Measles virus-infected cells, CPE protection, at 4 µM, active compounds read high
row,Structure (SMILES),protection (pct of control)
1,CCN(CC)C(=O)c1sc(NC(=O)c2ccco2)c(C#N)c1C,10.4%
2,Cc1ccc(C)c(NC(=O)CSc2nc3c(oc4ccccc43)c(=O)n2-c2ccccc2)c1,11.7%
3,CCc1cccc(CC)c1NC(=O)COc1ccccc1C(=O)c1cc(C#N)c(=O)n(C2CCCCC2)c1,11.3%
4,COc1cc(/C=C/C(=O)OCC(=O)Nc2cccc(Oc3ccccc3)c2)ccc1O,11.5%
5,O=C(COc1ccc([N+](=O)[O-])cc1)Nc1ccc(N2CCCC2)cc1,18.8%
6,CSCc1cc(N(C)C)nc(SCc2ccc(Cl)cc2Cl)n1,3.22%
7,COC(=O)c1ccc(C(=O)OC)c(NC(=S)N2CCCCC2)c1,5.41%
8,CCC(C)NC(=O)c1ccc(N2CCC3(CC2)OCCO3)c([N+](=O)[O-])c1 (centres undefined),13.6%
9,CCCc1cc(-c2n[nH]c(=S)n2Cc2ccccc2)cs1,18%
10,O=C(/C=C/c1ccc(F)cc1)Nc1cccc(S(=O)(=O)Nc2cccc(C(F)(F)F)c2)c1,9.17%
11,Cc1c(C(=O)N2CCOCC2)[nH]c2ccc(OCc3ccccc3)cc12,11.5%
12,COC(=O)C1=CN(C)C=C(C(=O)OC)C1c1ccc(Cl)cc1Cl,4.66%
13,CCOC(=O)c1c(-c2cccc(C)c2)csc1NC(=O)c1c(-c2ccccc2)noc1C,54.7% (active)
14,C=CCNC(=O)CSc1nc2sc(C)c(C)c2c(=O)[nH]1,1.51%
15,O=c1cc(CSc2ccc(Cl)cc2)nc(N2CCOCC2)[nH]1,15.7%
16,CCOC(=O)c1c(NC(=S)NC(=O)c2ccco2)sc2c1CCCC2,37%
17,CC(C)C(C)(C#N)NC(=O)CSc1nc2scc(-c3ccccc3)c2c(=O)[nH]1 (centres undefined),8.49%
18,C=CCn1c(-c2ccc3[nH]c(C)c(C)c3c2)n[nH]c1=S,41.1% (active)
19,COc1ccc(OC)c(-n2nnnc2SCC(=O)Nc2cc(C)ccc2OC)c1,17.2%
20,O=C(C/C(=N\NC(=O)c1ccccc1Br)C(F)(F)F)c1cccs1,9.78%
21,Cn1c2c(c(=O)n(C)c1=O)[C@@H]1c3c(ccc4ccccc34)OC[C@@H]1CO2,38.9% (active)
22,COc1cc(OC)nc(NC(=O)CCl)n1,15.4%
23,Cc1ccc(-c2nc(C)sc2CC(=O)OCC(=O)Nc2c(F)cccc2F)cc1,4.46%
24,N#CCSc1nc2c(c(=O)n1Cc1ccccc1)C1(CCCC1)Cc1ccccc1-2,1.58%
25,O=C(Nc1ccn(Cc2ccc(F)cc2)n1)c1ccncc1,61.8% (active)

row,Structure (SMILES),protection (pct of control)
1,CCOc1ccc(S(=O)(=O)N2CCCCCC2)c2ccccc12,3.16%
2,Cc1ccc(S(=O)(=O)Nc2nc(C)cc(N/N=C/c3ccc(O)cc3)n2)cc1,10.3%
3,COC(=O)Cc1ccc(OCC(=O)Nc2ccc(OC(F)(F)F)cc2)cc1,9.11%
4,CCOC(=O)c1c(-c2ccc(C)cc2C)csc1NC(=O)CSc1nnnn1C,37% (active)
5,CCNC(=S)N1CCN(c2ncccn2)CC1,20.9% (active)
6,NC(=O)CCC(NS(=O)(=O)c1ccc(Cl)cc1)C(=O)NCc1ccccc1Cl (centres undefined),5.12%
7,O=C(Cn1nc(Cc2cccnc2)c2ccccc2c1=O)NCC1CCCO1 (centres undefined),2.54%
8,COc1ccc(-c2csc(NC(=O)COC(=O)c3ccc(Br)o3)n2)cc1,7.27%
9,O=C(CSc1nnc(-c2ccncc2)o1)NCc1ccc(Cl)cc1,5.59%
10,CC(NC(=O)CSc1nc2c(cc1C#N)CN(C)CC2)c1ccccc1 (centres undefined),48.7% (active)
11,Cc1ccccc1C(CC(=O)c1cccs1)C(C#N)C#N (centres undefined),1.36%
12,O=C(NC(=S)N1CCN(Cc2ccccc2)CC1)c1ccccc1,18%
13,COC(=O)c1ccc(NCC(=O)c2ccccc2)cc1,2.68%
14,CCOC(=O)N1CCN(CC(=O)c2c(C)[nH]c3ccccc23)CC1,5.34%
15,CC(C)c1nccn1S(=O)(=O)c1cc([N+](=O)[O-])ccc1Cl,14.2%
16,O=C(/C=C/c1ccc2c(c1)OCO2)NCc1ccc(F)cc1,5.86%
17,CCCCCOc1ccc(/C=C/C(=O)NCCc2nc3ccccc3[nH]2)cc1OC,1.18%
18,CC(C)NC(=S)N1CCN(S(C)(=O)=O)CC1,39.7%
19,Cc1ccccc1C(OCC(O)CN1CCCCC1CCO)c1ccccc1 (centres undefined),4.74%
20,Cn1nccc1CNC(=O)c1ccnn1C,24.5%
21,COC(=O)[C@H](Cc1ccccc1)NC(=O)[C@@H]1C[C@H]1[C@@H](NC(=O)OCc1ccccc1)c1ccccc1,49.5% (active)
22,Cc1ccccc1Cn1nc(C)c(NC(=O)C(F)(F)F)c1C,2.3%
23,COc1ccc(CCNC(=O)COC(=O)C2CCCCC2)cc1,7.59%
24,Cc1ccc(S(=O)(=O)NCC(=O)N(CC(=O)NC2CCCCC2)Cc2ccco2)cc1,39.7%
